Assay outcomes from PubChem.
TDP1 inh = blocks human tyrosyl-DNA phosphodiesterase 1. recombinant TDP1, AlphaScreen DNA substrate cleavage. Q9NUW8. hit rate 0.28% among 350,000. Potency, µM (highest dose often 130 µM), inactives show at the highest dose activity change, negative = inhibition, actives largely listed as inhibitors; note: potency is the fitted concentration of half-maximal effect; nearly all actives have a fitted effect of over 40% in size
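Enzyme-compound mixtures sat 15 min at room temperature, followed by a 5 min reaction with 15 nM final substrate and 10 min with AlphaScreen beads. Recombinant human Tdp1 was used at 1 nM final.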
TDP1 cell CPT = DT40-hTDP1 cell growth loss with CPT; chicken DT40 Tdp1-/-;hTDP1 cells + 20 nM CPT, ATP luminescence, 48 h; hit rate 12% among 420,000; Potency, µM (top dose mostly 46.2 µM), for inactives: at the highest dose activity change, negative = growth inhibition, actives largely listed as inhibitors; note: potency is the fitted concentration of half-maximal effect; nearly all actives have a fitted effect of over 55% in size
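Chicken DT40 Tdp1-/- cells stably complemented with human TDP1 were seeded at 400 cells/well in medium containing 20 nM camptothecin, exposed to pin-transferred compounds, and grown at 37 °C for at least 48 hr. Viability was read as ATP luminescence.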
DT40 TDP1 no CPT = qHTS for Inhibitors of human tyrosyl-DNA phosphodiesterase 1 (TDP1): qHTS in cells in absence of CPT | DT40 Tdp1-/- hTDP1 cells, no CPT, ATP luminescence, 48 h | Potency, µM (series often up to 46.2 µM), for inactives: at the highest dose activity change, negative = growth inhibition, actives largely listed as inhibitors | hit rate 15% among 420,000; note: potency is the fitted concentration of half-maximal effect; nearly all actives have a fitted effect of over 55% in size
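A cellular qHTS used chicken DT40 cells lacking endogenous Tdp1 but carrying stably transfected human TDP1. Compounds were applied without camptothecin, and cell growth kinetics were judged by ATP-dependent luminescence after ≥48 hr.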
CtBP-E1A inh = inhibitors of CtBP/E1A interaction; activity change, % (no concentration beside the values); AID 651724; AlphaScreen GST-E1A/His-CtBP binding, 1536-well; stronger effect = lower value; hit rate 0.49% among 340,000; in the data active = activity change below about -65%; inconclusive = mostly about -30% to -63%
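Steps: dispense buffer (Tris pH 8.0, NaCl 300 mM, TCEP 1 mM, BSA, Tween 20); add 5X protein mix (GST-E1A, His-CtBP, 125 nM each); pin 23 nL compound; 2 h at 37 °C, dark; add 5X beads (50 ug/mL); 1 h; read.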
Six1-Eya2 inh = Six1/Eya2 interaction inhibition; Q15475+O00167; AlphaScreen GST-Six1/His-Eya2 binding, biochemical; stronger effect = lower value; activity change, % (concentration not given with the values); hit rate 0.56% among 360,000; in the data active = activity change below about -65%; inconclusive = mostly about -30% to -63%
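AlphaScreen luminescence read after one hour at 37 °C in darkness. Pin-transferred compounds met GST-Six1 and His-Eya2 protein (5X stock 250 nM/500 nM) plus glutathione donor and Ni-chelate acceptor beads (5X, 50 ug/mL).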
IL-1B inflam inh = inhibitors of inflammasome signaling (IL-1 beta secretion); THP-1 LPS/ATP IL-1B secretion, AlphaLISA, 16 h; stronger effect = lower value; activity change, % at 57.5 µM; hit rate 4.7% among 360,000; AID 743279; in the data active = activity change below about -50%; inconclusive = mostly about -30% to -49%
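THP-1 cells pretreated 1 hr with compounds (up to 57.5 uM final), then stimulated with LPS (250 ng/mL final) plus ATP (1.25 mM final); secreted IL-1B measured by AlphaLISA after 16 hr, decreased signal indicating inhibition.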
Starred values were filed as active, the others as inactive; i = inactive; ? = inconclusive; nt = no result shown; [ ] = remark or other dose. Most compounds without a hit are left out; they make up all but 18% or so of the library. Unless noted, calls come from the whole dose curve; as a rule, active = well fitted curve in the direction sought with a large enough effect; inconclusive = small, poorly fitted or top-dose-only effect, or another doubt; inactive = no such curve, though single readings can be large; an effect the other way counts as inactive or inconclusive. % is set by controls: 0 for no effect and ±100 for the full control effect.

SMILES	TDP1 inh	TDP1 cell CPT	DT40 TDP1 no CPT	CtBP-E1A inh	Six1-Eya2 inh	IL-1B inflam inh
COc1ccc(CN2CCC3C=CCC(C(=O)O)C3C2=O)cc1OC (configuration not stated)	8%	nt	nt	nt	nt	nt
NC(=O)C(Cc1ccccc1)NS(=O)(=O)c1ccc(N2CCCC2=O)cc1 (configuration not stated)	-7%	?	-19%	-19	-5	24
CC(=O)c1ccc(N2CCN(C(=O)/C=C/c3ccc4ccccc4n3)CC2)cc1	3%	?	15µM*	-7	0	53
Cc1ccccc1OCC(=O)OCC(=O)NCc1ccco1	1%	-5%	-9%	-9	0	-6
CC(C)N(Cc1nccn1C)C(=O)c1cc(COc2ccc(F)cc2Cl)on1	2%	15µM*	?	5	-3	-2
COc1ccc(-c2nc3ccccc3s2)cc1NC(=O)COc1cccc(C)c1	0%	?	16µM*	nt	nt	nt
CCOc1cc2[nH]c(=S)n(C(C)C)c(=O)c2cc1OCC	7%	18µM*	?	-6	-11	42
CS(=O)(=O)Cc1ccc(C(=O)Nc2cccc(-c3nc4ccccc4[nH]3)c2)cc1	5%	?	13µM*	-15	-4	-3
CCCCN1CCNC[C@@H]1Cc1ccccc1	-8%	11%	8%	nt	3	16
O=C(Cn1ncc2c3ccccc3n(Cc3ccccc3)c2c1=O)Nc1ccccc1C(F)(F)F	5%	?	?	nt	nt	nt
CCOC(=O)c1c(NC(=O)c2ccc(N3C(=O)C4C5C=CC(C5)C4C3=O)cc2)sc2c1CCCC2 (configuration not stated)	-5%	?	23µM*	5	-2	-2
COCCCNC(=S)N1CCN(Cc2ccc3c(c2)OCO3)CC1	-8%	-24%	8%	2	7	21
Cc1ccc(CN(Cc2ccco2)C(=O)c2ccc(Cl)cc2Cl)cc1	2%	?	?	nt	nt	nt
CCCCNC(=O)c1nn(-c2ccc(C)cc2)c(=O)c2c1c1ccccc1n2C	-5%	8.2µM*	2.6µM*	nt	nt	nt
COc1ccc(CCn2cc3c(c2-c2ccccc2Br)c(=O)n(C)c(=O)n3C)cc1OC	12%	21µM*	16µM*	nt	nt	nt
COc1ccc(C(=O)COC(=O)C2COc3ccccc3O2)cc1F (configuration not stated)	-4%	18%	0%	nt	6	24
O=C1c2ccccc2NC(c2c(Cl)cccc2Cl)N1Cc1ccccc1 (configuration not stated)	4%	16µM*	18µM*	-2	0	?
CCOC(=O)C(C(=O)OCC)c1c([N+](=O)[O-])c(=O)n2c3c(cccc13)CCC2	nt	?	21µM*	-9	-4	9
CC(C)C[C@H]1CN([C@@H](CC(C)C)CN2CCC[C@H]2CN2C(=O)C(=O)NC[C@@H]2Cc2ccc(O)cc2)C(=O)C(=O)N1CC1CCCCCC1	nt	?	?	0	-3	-52*
COC(=O)c1c(NC(=O)c2cccc(N3C(=O)CCC3=O)c2)sc2c1CCN(C(C)=O)C2	6%	5%	-10%	-14	-12	-3
Cc1cccc(NC(=O)COc2cccc3c(=O)n(C)ccc23)c1C	3%	23µM*	18µM*	nt	nt	nt
Cc1nc2ccccc2nc1OCC(=O)Nc1ccc2ccccc2c1	1%	-9%	?	1	3	5
O=C(CN1CCN(c2ccc(Cl)cc2)CC1)c1ccc2c(c1)OCO2	8%	?	?	-6	-9	13
CCCOc1ccc(F)cc1-c1cc(C(=O)NCc2cc(C(F)(F)F)cc(C(F)(F)F)c2)[nH]n1	nt	?	?	6	5	-12
